Laboratory results as given in article PMC7862700, “An all-to-all approach to the identification of sequence-specific readers for epigenetic DNA modifications on cytosine”.

Assays:
Assay in all cases: DAPPL (digital affinity profiling via proximity ligation, sequencing); 10 mM Tris-HCl pH 7.5, 50 mM NaCl, 1 mM DTT, 4% glycerol, room temperature, 30 min; GST-TFs on glutathione beads, 16-mer random dsDNA library, 0.1% formaldehyde crosslink after washing; high values mean tight binding
Settings in all cases: protein: recombinant; tags: N-terminal GST; dsDNA, one strand shown
ERF = biological target: T1, ERF (Homo sapiens, UniProt P50548 1-548)
T1 sequence: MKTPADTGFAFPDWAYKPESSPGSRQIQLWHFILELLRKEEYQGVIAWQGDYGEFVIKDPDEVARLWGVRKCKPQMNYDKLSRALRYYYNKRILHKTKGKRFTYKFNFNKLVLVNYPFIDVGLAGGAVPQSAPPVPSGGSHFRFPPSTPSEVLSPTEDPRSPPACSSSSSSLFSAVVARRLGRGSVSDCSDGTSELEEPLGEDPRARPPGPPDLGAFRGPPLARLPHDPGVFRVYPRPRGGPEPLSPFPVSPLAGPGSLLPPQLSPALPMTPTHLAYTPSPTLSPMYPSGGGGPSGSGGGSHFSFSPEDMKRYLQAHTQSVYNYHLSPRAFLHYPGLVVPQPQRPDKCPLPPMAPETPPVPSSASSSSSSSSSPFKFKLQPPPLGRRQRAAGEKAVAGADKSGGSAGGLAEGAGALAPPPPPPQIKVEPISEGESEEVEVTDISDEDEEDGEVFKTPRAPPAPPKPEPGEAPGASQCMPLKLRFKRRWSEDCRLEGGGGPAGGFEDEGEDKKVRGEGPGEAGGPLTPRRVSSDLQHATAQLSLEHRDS
How it was run: (§1)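 Human transcription factors fused to GST were expressed in yeast, captured on glutathione beads, given DNA barcodes and pooled with a GST-only negative control. Pools were incubated with 200 nmole of a 16-mer random double-stranded DNA library in Tris/NaCl/DTT/glycerol buffer at room temperature for 30 min. They were then washed, crosslinked with 0.1% formaldehyde, proximity-ligated (BsaI/T4 ligase, 1 h, 37 °C), PCR-amplified and sequenced on an Illumina NextSeq500. Binding signal is each 6-mer's read frequency for a factor divided by its frequency for the GST control.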

ETV3L = biological target: T2, ETV3L (Homo sapiens, UniProt Q6ZN32 1-361)
T2 sequence: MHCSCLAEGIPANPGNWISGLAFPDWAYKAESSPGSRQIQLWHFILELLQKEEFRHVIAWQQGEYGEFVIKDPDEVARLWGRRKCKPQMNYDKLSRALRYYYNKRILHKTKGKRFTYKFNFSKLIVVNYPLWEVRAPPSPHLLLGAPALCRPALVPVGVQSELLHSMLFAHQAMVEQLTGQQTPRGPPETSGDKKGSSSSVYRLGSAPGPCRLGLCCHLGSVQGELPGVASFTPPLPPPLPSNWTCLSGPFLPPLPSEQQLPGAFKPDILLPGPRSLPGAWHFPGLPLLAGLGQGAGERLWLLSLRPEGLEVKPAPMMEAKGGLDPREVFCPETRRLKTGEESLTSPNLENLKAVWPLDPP
How it was run: as §1

ETS2 = biological target: T3, ETS2 (Homo sapiens, UniProt P15036 1-469)
T3 sequence: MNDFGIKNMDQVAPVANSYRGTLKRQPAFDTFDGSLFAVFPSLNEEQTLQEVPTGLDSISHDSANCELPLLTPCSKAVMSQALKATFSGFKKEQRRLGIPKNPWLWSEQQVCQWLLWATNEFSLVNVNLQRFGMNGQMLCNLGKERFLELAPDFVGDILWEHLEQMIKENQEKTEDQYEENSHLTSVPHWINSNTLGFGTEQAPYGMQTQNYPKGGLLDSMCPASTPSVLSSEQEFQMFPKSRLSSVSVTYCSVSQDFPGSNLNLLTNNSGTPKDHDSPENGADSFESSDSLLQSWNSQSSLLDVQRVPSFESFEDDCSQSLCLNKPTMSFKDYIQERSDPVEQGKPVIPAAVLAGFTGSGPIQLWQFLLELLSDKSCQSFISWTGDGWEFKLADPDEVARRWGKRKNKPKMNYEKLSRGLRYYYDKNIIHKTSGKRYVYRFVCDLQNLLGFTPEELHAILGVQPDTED
How it was run: as §1

SPDEF = biological target: T4, SPDEF (Homo sapiens, UniProt O95238 1-335)
T4 sequence: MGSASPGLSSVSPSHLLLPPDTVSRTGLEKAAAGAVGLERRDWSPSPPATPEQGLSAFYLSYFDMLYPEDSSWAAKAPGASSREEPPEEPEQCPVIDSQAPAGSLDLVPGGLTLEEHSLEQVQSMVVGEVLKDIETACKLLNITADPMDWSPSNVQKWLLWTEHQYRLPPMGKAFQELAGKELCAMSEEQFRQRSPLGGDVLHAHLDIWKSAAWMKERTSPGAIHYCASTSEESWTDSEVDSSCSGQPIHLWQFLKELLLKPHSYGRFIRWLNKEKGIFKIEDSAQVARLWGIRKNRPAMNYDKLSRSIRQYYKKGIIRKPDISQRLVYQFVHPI
How it was run: as §1

ETV7 = biological target: T5, ETV7 (Homo sapiens, UniProt Q9Y603 1-341)
T5 sequence: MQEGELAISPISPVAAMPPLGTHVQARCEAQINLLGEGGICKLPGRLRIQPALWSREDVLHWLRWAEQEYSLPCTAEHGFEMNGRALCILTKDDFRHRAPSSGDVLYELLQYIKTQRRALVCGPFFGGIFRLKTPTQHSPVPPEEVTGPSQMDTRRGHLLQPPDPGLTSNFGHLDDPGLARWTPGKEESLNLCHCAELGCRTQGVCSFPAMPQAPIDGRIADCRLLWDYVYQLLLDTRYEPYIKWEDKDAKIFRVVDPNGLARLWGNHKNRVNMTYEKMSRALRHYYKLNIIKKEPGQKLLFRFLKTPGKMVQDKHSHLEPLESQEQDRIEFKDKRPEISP
How it was run: as §1

ELF5 = biological target: T6, ELF5 (Homo sapiens, UniProt Q9UKW6-2 1-255)
T6 sequence: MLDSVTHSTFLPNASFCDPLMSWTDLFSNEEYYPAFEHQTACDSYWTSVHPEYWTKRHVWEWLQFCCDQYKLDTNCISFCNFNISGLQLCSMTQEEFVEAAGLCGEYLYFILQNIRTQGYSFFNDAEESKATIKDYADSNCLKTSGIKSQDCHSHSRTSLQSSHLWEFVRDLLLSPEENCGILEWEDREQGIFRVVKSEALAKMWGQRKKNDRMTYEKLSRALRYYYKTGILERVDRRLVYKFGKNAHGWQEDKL
How it was run: as §1

ETV3 = biological target: T7, ETV3 (Homo sapiens, UniProt P41162-2 1-143)
T7 sequence: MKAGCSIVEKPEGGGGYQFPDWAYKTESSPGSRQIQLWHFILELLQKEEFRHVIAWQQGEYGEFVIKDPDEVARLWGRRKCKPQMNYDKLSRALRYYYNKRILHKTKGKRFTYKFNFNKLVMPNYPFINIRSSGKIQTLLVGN
How it was run: as §1

ETV6 = ETV6 (Homo sapiens, UniProt P41212 1-452)
How it was run: as §1

ETV6, sequence (P41212 whole entry): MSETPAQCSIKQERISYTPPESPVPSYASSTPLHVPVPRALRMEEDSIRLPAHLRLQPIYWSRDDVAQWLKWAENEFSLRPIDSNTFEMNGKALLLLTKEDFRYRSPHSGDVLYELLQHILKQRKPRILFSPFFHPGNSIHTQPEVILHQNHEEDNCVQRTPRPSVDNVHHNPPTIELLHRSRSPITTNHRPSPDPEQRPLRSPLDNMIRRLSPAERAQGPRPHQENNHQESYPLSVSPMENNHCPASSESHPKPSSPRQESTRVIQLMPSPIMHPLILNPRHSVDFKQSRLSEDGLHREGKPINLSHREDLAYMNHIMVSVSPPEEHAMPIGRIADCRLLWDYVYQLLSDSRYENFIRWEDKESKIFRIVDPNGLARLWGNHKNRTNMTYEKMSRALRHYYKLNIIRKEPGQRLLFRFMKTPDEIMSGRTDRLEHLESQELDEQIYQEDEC

Sequence	binding signal (ERF)	binding signal (ETV3L)	binding signal (ETS2)	binding signal (SPDEF)	binding signal (ETV7)	binding signal (ELF5)	binding signal (ETV3)	binding signal (ETV6)
TAATAT	1.35 fold enrichment (6-mer frequency, TF over GST control)	1.34 fold enrichment (6-mer frequency, TF over GST control)	1.24 fold enrichment (6-mer frequency, TF over GST control)	1.23 fold enrichment (6-mer frequency, TF over GST control)	1.35 fold enrichment (6-mer frequency, TF over GST control)	1.22 fold enrichment (6-mer frequency, TF over GST control)	1.23 fold enrichment (6-mer frequency, TF over GST control)	1.23 fold enrichment (6-mer frequency, TF over GST control)
TAATCT	1.39 fold enrichment (6-mer frequency, TF over GST control)	1.32 fold enrichment (6-mer frequency, TF over GST control)	1.43 fold enrichment (6-mer frequency, TF over GST control)	1.34 fold enrichment (6-mer frequency, TF over GST control)	1.5 fold enrichment (6-mer frequency, TF over GST control)	1.46 fold enrichment (6-mer frequency, TF over GST control)	1.28 fold enrichment (6-mer frequency, TF over GST control)	1.37 fold enrichment (6-mer frequency, TF over GST control)
CACTTA	1.22 fold enrichment (6-mer frequency, TF over GST control)	1.13 fold enrichment (6-mer frequency, TF over GST control)	1.22 fold enrichment (6-mer frequency, TF over GST control)	1.34 fold enrichment (6-mer frequency, TF over GST control)	1.21 fold enrichment (6-mer frequency, TF over GST control)	1.18 fold enrichment (6-mer frequency, TF over GST control)	1.24 fold enrichment (6-mer frequency, TF over GST control)	1.23 fold enrichment (6-mer frequency, TF over GST control)
TCTCGT	1.16 fold enrichment (6-mer frequency, TF over GST control)	1.21 fold enrichment (6-mer frequency, TF over GST control)	1.34 fold enrichment (6-mer frequency, TF over GST control)	1.15 fold enrichment (6-mer frequency, TF over GST control)	1.2 fold enrichment (6-mer frequency, TF over GST control)	1.24 fold enrichment (6-mer frequency, TF over GST control)	1.03 fold enrichment (6-mer frequency, TF over GST control)	1.18 fold enrichment (6-mer frequency, TF over GST control)
ACGTCT	1.12 fold enrichment (6-mer frequency, TF over GST control)	1.29 fold enrichment (6-mer frequency, TF over GST control)	1.26 fold enrichment (6-mer frequency, TF over GST control)	1.12 fold enrichment (6-mer frequency, TF over GST control)	1.29 fold enrichment (6-mer frequency, TF over GST control)	1.09 fold enrichment (6-mer frequency, TF over GST control)	1.17 fold enrichment (6-mer frequency, TF over GST control)	1.19 fold enrichment (6-mer frequency, TF over GST control)
ATAATA	1.32 fold enrichment (6-mer frequency, TF over GST control)	1.14 fold enrichment (6-mer frequency, TF over GST control)	1.2 fold enrichment (6-mer frequency, TF over GST control)	1.15 fold enrichment (6-mer frequency, TF over GST control)	1.14 fold enrichment (6-mer frequency, TF over GST control)	1.17 fold enrichment (6-mer frequency, TF over GST control)	1.2 fold enrichment (6-mer frequency, TF over GST control)	1.2 fold enrichment (6-mer frequency, TF over GST control)
TAAAGT	1.09 fold enrichment (6-mer frequency, TF over GST control)	1.29 fold enrichment (6-mer frequency, TF over GST control)	1.22 fold enrichment (6-mer frequency, TF over GST control)	1.15 fold enrichment (6-mer frequency, TF over GST control)	1.25 fold enrichment (6-mer frequency, TF over GST control)	1.17 fold enrichment (6-mer frequency, TF over GST control)	1.18 fold enrichment (6-mer frequency, TF over GST control)	1.09 fold enrichment (6-mer frequency, TF over GST control)
CCCGTT	1.13 fold enrichment (6-mer frequency, TF over GST control)	1.19 fold enrichment (6-mer frequency, TF over GST control)	1.1 fold enrichment (6-mer frequency, TF over GST control)	1.2 fold enrichment (6-mer frequency, TF over GST control)	1.19 fold enrichment (6-mer frequency, TF over GST control)	1.27 fold enrichment (6-mer frequency, TF over GST control)	1.17 fold enrichment (6-mer frequency, TF over GST control)	1.16 fold enrichment (6-mer frequency, TF over GST control)
